Experimental data reported in PubChem BioAssay (NCATS).
Results filed as inconclusive are left out. Calls of active or inactive are those of the source. Unless noted, the call rests on the fitted dose curve; in most records, active means well fitted curve in the direction sought with a large enough effect; inconclusive means small, poorly fitted or top-dose-only effect, or another doubt; inactive means no such curve, though single readings can be large; an effect the other way counts as inactive or inconclusive.

Columns and labels:
[1] = qHTS to identify inhibitors of the type 1 interferon - major histocompatibility complex class I in skeletal muscle: primary screen against the NCATS Mechanism Interrogation Plate v5.0 (MIPE) Libary (AID 1347411); further: potency means the concentration at half of the fitted maximal effect; nearly all actives have a fitted effect of over 65% in size
Method in brief: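 Immortalized human myoblasts (C25cl48) with HiBit knocked into endogenous HLA-B*08:01 were stimulated with 4 ng/ml IFN-beta and given compounds in 11-point 1:3 titration from 46 uM. After 24 h at 37 C, lytic HiBiT luminescence was read.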

[2] = Primary qHTS for inhibitors of nuclear receptor binding SET domain protein 2 (NSD2) in an isogenic RCH-ACV NSD2 p.E1099K mutant (9B) (AID 1645876); further: potency means the concentration at half of the fitted maximal effect; nearly all actives have a fitted effect of over 70% in size
[3] = Primary qHTS for inhibitors of nuclear receptor binding SET domain protein 2 (NSD2) in an RCH-ACV wild type WT cells (2C) (AID 1645877); further: potency means the concentration at half of the fitted maximal effect; nearly all actives have a fitted effect of over 70% in size
[4] = target: Glutathione peroxidase 1 (Homo sapiens) (UniProt P07203); test: Primary qHTS Assay for Inhibitors of Recombinant Selenoprotein Glutathione Peroxidase 1 (GPX1) (AID 1845191); further: nearly all actives have a fitted effect of over 65% in size
Glutathione peroxidase 1 (Homo sapiens), sequence (P07203 whole entry, looked up): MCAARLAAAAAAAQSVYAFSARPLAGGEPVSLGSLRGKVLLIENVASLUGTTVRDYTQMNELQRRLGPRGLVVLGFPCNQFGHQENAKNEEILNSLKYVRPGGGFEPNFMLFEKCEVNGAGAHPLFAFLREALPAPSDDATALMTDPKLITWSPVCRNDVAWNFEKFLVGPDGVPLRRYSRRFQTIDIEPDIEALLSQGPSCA
Method in brief: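 Recombinant GPX1 (10 nM final) was preincubated with compound for 30 min at room temperature, then reacted with 1 mM GSH, 0.5 mM CHP, 0.5 mM NADPH and 100 nM glutathione reductase; NADPH fluorescence (340/450 nm) was read at 0 and 15 min.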

[5] = target: Phospholipid hydroperoxide glutathione peroxidase GPX4 (Homo sapiens) (UniProt P36969); test: Primary qHTS Assay for Inhibitors of Recombinant Selenoprotein Glutathione Peroxidase 4 (GPX4) (AID 1845192); conditions: outcome: dose series up to 50 µM unless noted; further: on the % scale 0 is the no-effect control and ±100 the full control effect; nearly all actives have a fitted effect of over 65% in size
Phospholipid hydroperoxide glutathione peroxidase GPX4 (Homo sapiens), sequence (P36969 whole entry, looked up): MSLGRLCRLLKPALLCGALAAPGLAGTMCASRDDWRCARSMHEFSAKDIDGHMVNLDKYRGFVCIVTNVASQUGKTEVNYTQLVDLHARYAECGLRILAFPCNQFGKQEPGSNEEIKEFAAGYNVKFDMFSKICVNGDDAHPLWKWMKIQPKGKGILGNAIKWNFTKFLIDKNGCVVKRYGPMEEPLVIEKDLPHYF
Method in brief: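 GR-coupled readout: 100 nM GR, 1 mM GSH, 0.5 mM NADPH; NADPH fluorescence (ex 340/em 450 nm) read at t=0 and after 15 min RT. GPX4 200 nM, preincubated 30 min with compound; substrate 0.5 mM CHP.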

[6] = qHTS drug screen for cell cycle checkpoint inhibitors in PARPi-resistant BRCA-mutant ovarian cancer cell lines. (AID 1963452; calls by dose curve); conditions: PEO1/OlaR viability, CellTiter-Glo luminescence, 96 h, stronger effect = lower value
Method in brief: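 PEO1, PEO4 and PEO1/OlaR ovarian cancer cells, 600 per well, exposed 96 h at 37C to a dilution series. Viability read by CellTiter-Glo luminescence, normalized to DMSO and empty wells; activity summarized as Z-AUC.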

[7] = qHTS assay to identify inhibitors of the type 1 interferon - major histocompatibility complex class I in skeletal muscle: Counter screen cell viability and HiBit confirmation (AID 1347412); conditions: iHSKM muscle cells + IFN-b, HiBiT or CellTiter-Glo, 24 h; for activity change, negative = inhibition: at 45.9 µM (top of the series); further: potency means the concentration at half of the fitted maximal effect; on activity change, negative = inhibition: on the % scale 0 is the no-effect control and ±100 the full control effect; on all read-outs here: nearly all actives have a fitted effect of over 60% in size
Method in brief: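 After 24 h with human IFN-beta (4 ng/ml) and compound titrations (top 46 uM final, 1:3, 12 points), HLA-B HiBit myoblasts were lysed for either Nano-Glo HiBiT luminescence or CellTiter Glo viability on paired plates.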

[8] = HPAF-II 24hr Apoptosis Induction qHTS against the NCATS CANVASS Library (AID 1347356); further: 0% is about no effect
Method in brief: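 HPAF-II cells (500/well) exposed to compounds in 11-point series for 24 h at 37 degrees C; caspase-3/7 activity read by Caspase-Glo luminescence after 15 min at room temperature. Doxorubicin titration as control.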

[9] = HEK293 18hr Apoptosis Induction qHTS against the NCATS CANVASS Library (AID 1347357); further: 0% is about no effect
Method in brief: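 Caspase-Glo 3/7 luminescence (15 min, room temperature) measured apoptosis after an 18-hour, 37 degrees C exposure of HEK293 cells (500 cells/well) to compounds in 11 points.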

[10] = HPAF-II 12hr Apoptosis Induction qHTS against the NCATS CANVASS Library (AID 1347358); further: 0% is about no effect
Method in brief: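 HPAF-II cells, 500/well in DMEM + 10% FBS, exposed 12 hours at 37 degrees C to compound (11-point). Caspase-Glo 3/7 added for 15 min at room temperature; luminescence reflects caspase-3/7 activity.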

[11] = HEK293 24hr Apoptosis Induction qHTS against the NCATS CANVASS Library (AID 1347359); further: 0% is about no effect
Method in brief: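 HEK293 cells (500/well, DMEM + 10% FBS) were exposed to compounds in an 11-point series for 24 hours at 37 degrees C, then caspase-3/7 activity was read by Caspase-Glo DEVD luciferase luminescence after 15 min.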

[12] = HPAF-II 18hr Apoptosis Induction qHTS against the NCATS CANVASS Library (AID 1347360); further: 0% is about no effect
Method in brief: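 Caspase-3/7 activation was measured with luminescent Caspase-Glo 3/7 reagent (15 min, RT) in HPAF-II cancer cells (500 cells/well). Before detection, cells had been treated for 18 h at 37 C with compounds (11 points).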

[13] = HEK293 12hr Apoptosis Induction qHTS against the NCATS CANVASS Library (AID 1347361); further: 0% is about no effect
Method in brief: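 HEK293 cells (500/well, DMEM + 10% FBS) were exposed to natural products across an 11-point series for 12 hours at 37 degrees C. Caspase-3/7 activity was then measured with DEVD luciferase luminescence after 15 min at room temperature.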

[14] = target: Luciferin 4-monooxygenase (Photinus pyralis) (UniProt P08659); test: Firefly luciferase counterscreen qHTS: Assay Interference Panel against the NCATS CANVASS Library (AID 1347363); further: 0% is about no effect
Luciferin 4-monooxygenase (Photinus pyralis), sequence (P08659 whole entry, looked up): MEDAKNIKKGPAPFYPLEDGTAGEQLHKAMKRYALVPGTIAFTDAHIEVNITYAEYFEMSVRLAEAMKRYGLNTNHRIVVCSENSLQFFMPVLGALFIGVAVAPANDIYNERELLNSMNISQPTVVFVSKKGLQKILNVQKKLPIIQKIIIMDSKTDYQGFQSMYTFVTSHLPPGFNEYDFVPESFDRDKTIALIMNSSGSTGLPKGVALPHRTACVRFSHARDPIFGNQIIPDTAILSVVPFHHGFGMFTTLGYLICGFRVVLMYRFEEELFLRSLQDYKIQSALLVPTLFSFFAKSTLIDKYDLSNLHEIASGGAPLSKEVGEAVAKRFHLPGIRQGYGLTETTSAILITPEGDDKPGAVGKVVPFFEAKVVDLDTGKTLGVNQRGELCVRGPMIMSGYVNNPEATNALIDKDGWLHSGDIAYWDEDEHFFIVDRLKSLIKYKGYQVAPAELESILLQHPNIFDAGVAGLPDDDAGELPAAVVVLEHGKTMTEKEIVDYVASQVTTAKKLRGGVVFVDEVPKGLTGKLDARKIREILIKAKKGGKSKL
Method in brief: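 Purified P. pyralis luciferase was added to compounds (11-point series) preincubated 15 min at room temperature with substrate containing 0.013 mM D-luciferin and 0.013 mM ATP; luminescence was read after 5 min.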

[15] = 10-beta competent E. coli microbial cell viability qHTS against the NCATS CANVASS Library (AID 1347376); further: 0% is about no effect
Method in brief: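 10-beta competent E. coli (0.2 OD) were exposed overnight at 37C to compounds in an 11-point series. Viability was read as ATP-dependent BacTiter-Glo luminescence after 20 min at room temperature.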

[16] = DH5-alpha competent E. coli microbial cell viability qHTS against the NCATS CANVASS Library (AID 1347377); conditions: outcome: dose series up to 46.1 µM unless noted
Method in brief: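 DH5-alpha E. coli suspension was exposed to an 11-point compound series overnight at 37 °C. Viable cells quantified by ATP luminescence (BacTiter-Glo) after 20 min at room temperature.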

[17] = Inflammasome Signaling qHTS Counterscreen: IL-1-beta AlphaLISA counterscreen against the NCATS CANVASS Library (AID 1347381);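 further: cell-free check with purified IL-1β in medium and no THP-1 cells; 0% is about no effect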
Method in brief: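 Cell-free interference check: compounds added to medium spiked with 4 pg purified IL-1β. Anti-IL-1β acceptor beads (6 ug/mL) with 0.6 nM biotinylated antibody added for 1 h at RT, then streptavidin donor beads (24 ug/mL) for 30 min in the dark. AlphaLISA read at 680/615 nm.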

[18] = Cytotoxicity qHTS for assessment of Hepg2 cells membrane integrity screened against the NCATS CANVASS Library (AID 1347387)
Method in brief: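 HepG2 cells (2000/well) attached overnight, then exposed 5 hr at 37C to compounds in an 11-point series (0.59 nM - 46 uM final). LDH release from damaged membranes read fluorometrically (CytoTox-ONE; 560/590 nm) after 10 min at room temperature.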

[19] = qHTS for activators of dead-cell proteases activity screened against the NCATS CANVASS Library (AID 1347392);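 further: luminescence from protease leaking out of membrane-damaged cells cleaving impermeant substrate; 0% is about no effect; rising signal means more cytotoxicity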
Method in brief: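 HepG2 cells (2000/well) attached 18 h at 37C, then exposed 5 h to compounds (11-point qHTS). Dead-cell protease activity read as luminescence from cell-impermeant AAF-aminoluciferin substrate after 15 min at room temperature.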

[20] = Redox Reaction Profiling qHTS: Assay Interference Panel against the NCATS CANVASS Library (AID 1347401);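 further: 100% = activation by 2 µM chloranil control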
Method in brief: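 Resazurin (5 uM) conversion to resorufin measured with 200 uM DTT in 50 mM HEPES pH 7.3, 50 mM NaCl. Compounds tested in 11-point qHTS series. Fluorescence (ex 525/em 598 nm) read before and after 15 min dark incubation.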

[21] = measured here: PEO1 parental Z-AUC

Fc1cccc(-n2cnc3c(NCc4nc5c(F)c(F)ccc5[nH]4)nc(N4CCOCC4)nc32)c1
-2.45: Z-AUC [6, 21]
active: Potency [1] 0.523 µM | Potency [2] 0.166 µM | Potency [3] 0.166 µM | Potency ([7]; HiBiT) 0.442 µM
-2.33: Z-AUC ([6]; measured here: PEO4 Z-AUC)
inactive: Potency [4] | Potency [5] | Z-AUC [6] -1.76 | activity change, negative = inhibition ([7]; Viability) -14.7%

Cc1cc2cc(Oc3ccnc(Nc4cccc(CS(=O)(=O)NCCN(C)C)c4)n3)ccc2[nH]1
0.0861: Z-AUC ([6]; measured here: PEO4 Z-AUC)
inactive: Potency [4] | Potency [5] | Z-AUC [6] 0.517 | activity change, negative = inhibition ([7]; Viability) -27.6%
0.192: Z-AUC [6, 21]
active: Potency [1] 13.1 µM | Potency [2] 8.33 µM | Potency [3] 5.9 µM | Potency ([7]; HiBiT) 22.2 µM

CC[C@@H](c1cc(OC)c(OC)cc1OC)[C@H](C)[C@@H](/C(C)=C/c1cc(OC)c(OC)cc1OC)c1cc(OC)c(OC)cc1OC
inactive: outcome [8] | Potency [9] | Potency [10] | Potency [11] | Potency [12] | outcome [13] | Potency [14] | outcome [15] | outcome [16] | outcome [17] | outcome [18] | Potency [19] | Potency [20]

C=C1C(=O)O[C@H]2[C@H]1CCC(C)=C1CC[C@@](C)(O)[C@@H]12
inactive: outcome [8] | Potency [9] | Potency [10] | Potency [11] | Potency [12] | outcome [13] | Potency [14] | outcome [15] | outcome [16] | outcome [17] | outcome [18] | Potency [19] | Potency [20]

C=C1C[C@H]2O[C@@H]3[C@@H]4[C@H](CC[C@@](C)(O)[C@@H]42)[C@H](C)COC3(C)[C@@H](OC(=O)CCCCCCC)C[C@H]1O (some centres not stated)
inactive: outcome [8] | Potency [9] | Potency [10] | Potency [11] | Potency [12] | outcome [13] | Potency [14] | outcome [15] | outcome [16] | outcome [17] | outcome [18] | Potency [19] | Potency [20]

CC(C)[C@@H]1CC(=O)c2coc3c2[C@H]1C[C@@H](C)C3=O
inactive: outcome [8] | Potency [9] | Potency [10] | Potency [11] | Potency [12] | outcome [13] | Potency [14] | outcome [15] | outcome [16] | outcome [17] | outcome [18] | Potency [19] | Potency [20]

COc1cc(C2C3=C(Cc4cc5c(cc42)OCO5)C(=O)OC3)cc(OC)c1OC (configuration not stated)
inactive: outcome [8] | Potency [9] | Potency [10] | Potency [11] | Potency [12] | outcome [13] | Potency [14] | outcome [15] | outcome [16] | outcome [17] | outcome [18] | Potency [19] | Potency [20]

CC[C@@H]1[C@H](C)[C@H](c2cc(OC)c(OC)cc2OC)[C@@H](C)[C@H](c2cc(OC)c(OC)cc2OC)[C@]12C=C(OC)C(=O)C=C2OC
inactive: outcome [8] | Potency [9] | Potency [11] | outcome [13] | Potency [14] | outcome [17] | outcome [18] | Potency [20]

COc1cc2c(NC3CCN(C4CCCCC4)CC3)nc(N3CCCN(C(C)C)CC3)nc2cc1OCCCN1CCCCC1
active: Potency [1] 11.7 µM | Potency [2] 4.68 µM | Potency [3] 5.25 µM | Potency ([7]; HiBiT) 17.6 µM | Potency ([7]; Viability) 24.9 µM
inactive: Z-AUC [6] 1.47
1.1: Z-AUC [6, 21]
0.674: Z-AUC ([6]; measured here: PEO4 Z-AUC)

CC1=C[C@H]2[C@H]3C(=O)C(c4ccc(O)cc4)=C[C@@]3(c3ccc(O)cc3)[C@@H]1C(=O)[C@]2(C)O
inactive: outcome [8] | Potency [9] | Potency [10] | Potency [11] | Potency [12] | outcome [13] | Potency [14] | outcome [15] | outcome [16] | outcome [17] | outcome [18] | Potency [19] | Potency [20]

O[C@H]1C=C2[C@H]3CN(Cc4cc5c(cc43)OCO5)[C@H]2C[C@@H]1O
inactive: outcome [8] | Potency [9] | Potency [10] | Potency [11] | Potency [12] | outcome [13] | Potency [14] | outcome [15] | outcome [16] | outcome [17] | outcome [18] | Potency [19] | Potency [20]

CN(C)C/C=C/C(=O)Nc1ccc(C(=O)N2CCC[C@@H](Nc3ncc(Cl)c(-c4c[nH]c5ccccc45)n3)C2)cc1
inactive: Potency [4] | Potency [5] | Z-AUC [6] -1.88 | activity change, negative = inhibition ([7]; Viability) 26.2%
-2.1: Z-AUC ([6]; measured here: PEO4 Z-AUC)
-2.59: Z-AUC [6, 21]
active: Potency [1] 1.47 µM | Potency [2] 0.166 µM | Potency [3] 0.132 µM | Potency ([7]; HiBiT) 1.11 µM

COc1ccc([C@@H]2c3cc4c(cc3C[C@H](C)C2C)OCO4)cc1OC (some centres not stated)
inactive: outcome [8] | Potency [9] | Potency [10] | Potency [11] | Potency [12] | outcome [13] | Potency [14] | outcome [15] | outcome [16] | outcome [17] | outcome [18] | Potency [19] | Potency [20]

C[C@H](c1cnc(N)[nH]1)c1ccc(O)c2[nH]cc(-c3cnc(-c4c[nH]c5ccccc45)c(=O)[nH]3)c12
inactive: outcome [8] | Potency [9] | Potency [10] | Potency [11] | Potency [12] | outcome [13] | Potency [14] | outcome [15] | outcome [18] | Potency [19]

C[C@H](CCC(O)C(C)(O)CO)[C@@]1(O)CC[C@@]2(C)C3=C(CC[C@@]21C)[C@@]1(C)CCC(OC(=O)CCC(=O)O)C(C)(C)[C@@H]1CC3 (some centres not stated)
inactive: outcome [8] | Potency [9] | Potency [11] | Potency [12] | outcome [13] | Potency [14] | outcome [15] | outcome [16] | outcome [17] | outcome [18] | Potency [19] | Potency [20]
